# Reference: article PMC11006913
# Changes are numbered by the printed parent chain.
# What was measured:
# Assay in all cases: PBM; 200 nM protein, PBS
# Conditions in all cases: dsDNA, one strand shown
# NKX2-5 [1] = target: NKX2-5 (Homo sapiens, UniProt P52952 125-210, R139K)
# NKX2-4 [2] = target: T1, NKX2-4 (Homo sapiens, UniProt Q9H2Z4 175-261, P217L)
# T1 sequence: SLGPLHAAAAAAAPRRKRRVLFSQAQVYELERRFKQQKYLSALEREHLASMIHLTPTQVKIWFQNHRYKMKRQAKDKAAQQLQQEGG
# NKX2-4 [3] = target: T2, NKX2-4 (Homo sapiens, UniProt Q9H2Z4 175-261, T231S)
# T2 sequence: T1 sequence with L43P, T57S
# NKX2-4 [4] = target: T3, NKX2-4 (Homo sapiens, UniProt Q9H2Z4 175-261)
# T3 sequence: T1 sequence with L43P
# NKX2-6 [5] = target: T4, NKX2-6 (Homo sapiens, UniProt A6NCS4 118-204, R150C)
# T4 sequence: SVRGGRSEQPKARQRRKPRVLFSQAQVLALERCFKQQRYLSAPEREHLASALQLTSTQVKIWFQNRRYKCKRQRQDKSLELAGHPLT
# NKX2-6 [6] = target: T5, NKX2-6 (Homo sapiens, UniProt A6NCS4 118-204)
# T5 sequence: T4 sequence with C33R
# NKX2-4 [7] = target: T6, NKX2-4 (Homo sapiens, UniProt Q9H2Z4 175-261, R246Q)
# T6 sequence: T1 sequence with L43P, R72Q
# NKX2-6 [8] = target: T7, NKX2-6 (Homo sapiens, UniProt A6NCS4 118-204, F151L)
# T7 sequence: T4 sequence with C33R, F34L
# NKX3-2 [9] = target: NKX3-2 (Homo sapiens, UniProt P78367 192-278, P234S)
# Chain of NKX3-2 (Homo sapiens, UniProt P78367 192-278, P234S) (P78367 192-278 P234S): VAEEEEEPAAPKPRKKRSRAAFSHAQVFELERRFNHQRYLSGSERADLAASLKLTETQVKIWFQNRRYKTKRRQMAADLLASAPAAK
# NKX2-5 [10] = target: NKX2-5 (Homo sapiens, UniProt P52952 125-210)
# Chain of NKX2-5 (Homo sapiens, UniProt P52952 125-210) (P52952 125-210): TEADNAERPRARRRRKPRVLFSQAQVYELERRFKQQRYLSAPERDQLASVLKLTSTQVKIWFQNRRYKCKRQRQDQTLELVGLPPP
# HOXB4 [11] = target: HOXB4 (Homo sapiens, UniProt P17483 148-234)
# Chain of HOXB4 (Homo sapiens, UniProt P17483 148-234) (P17483 148-234): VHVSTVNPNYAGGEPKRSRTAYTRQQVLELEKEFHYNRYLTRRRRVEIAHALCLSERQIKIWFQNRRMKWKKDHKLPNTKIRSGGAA
# HOXB4 [12] = target: HOXB4 (Homo sapiens, UniProt P17483 148-234, V174I)
# Chain of HOXB4 (Homo sapiens, UniProt P17483 148-234, V174I) (P17483 148-234 V174I): as the sequence (P17483 148-234) above, with V27I counted along it
# SHOX = SHOX (Homo sapiens, UniProt O15266 103-189)
# Chain of SHOX (O15266 103-189): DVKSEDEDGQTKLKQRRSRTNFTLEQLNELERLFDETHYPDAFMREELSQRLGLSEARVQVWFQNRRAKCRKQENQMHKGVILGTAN
# VENTX [13] = target: T8, VENTX (Homo sapiens, UniProt O95231 78-163, R121Q)
# T8 sequence: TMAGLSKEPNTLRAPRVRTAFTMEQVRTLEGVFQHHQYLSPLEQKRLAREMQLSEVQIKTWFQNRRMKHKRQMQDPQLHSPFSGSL
# VENTX [14] = target: T9, VENTX (Homo sapiens, UniProt O95231 78-163)
# T9 sequence: T8 sequence with Q44R
# VENTX [15] = target: T10, VENTX (Homo sapiens, UniProt O95231 78-163, Y115F)
# T10 sequence: T8 sequence with Y38F, Q44R
# NKX3-2 [16] = target: NKX3-2 (Homo sapiens, UniProt P78367 192-278)
# Chain of NKX3-2 (Homo sapiens, UniProt P78367 192-278) (P78367 192-278): as the sequence (P78367 192-278 P234S) above, with S43P counted along it
# ALX1 [17] = target: ALX1 (Homo sapiens, UniProt Q15699 118-204, L144V)
# Chain of ALX1 (Homo sapiens, UniProt Q15699 118-204, L144V) (Q15699 118-204 L144V): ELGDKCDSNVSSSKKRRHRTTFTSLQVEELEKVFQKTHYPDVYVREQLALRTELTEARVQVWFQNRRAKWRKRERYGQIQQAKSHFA
# ALX1 [18] = target: ALX1 (Homo sapiens, UniProt Q15699 118-204, L144R)
# Chain of ALX1 (Homo sapiens, UniProt Q15699 118-204, L144R) (Q15699 118-204 L144R): as the sequence (Q15699 118-204 L144V) above, with V27R counted along it
# ALX1 [19] = target: ALX1 (Homo sapiens, UniProt Q15699 118-204)
# Chain of ALX1 (Homo sapiens, UniProt Q15699 118-204) (Q15699 118-204): as the sequence (Q15699 118-204 L144V) above, with V27L counted along it
# Chain of NKX2-5 (Homo sapiens, UniProt P52952 125-210, R139K) (P52952 125-210 R139K): as the sequence (P52952 125-210) above, with R15K counted along it
sequence,measurement,setting,value
ACACTTAT,binding signal,NKX2-5 [1],"12.7 upbm affinity estimate (log intensity, higher = more binding, comparable within an allelic series)"
same,binding signal,NKX2-4 [2],"12.6 upbm affinity estimate (log intensity, higher = more binding, comparable within an allelic series)"
same,binding signal,NKX2-4 [3],"12.9 upbm affinity estimate (log intensity, higher = more binding, comparable within an allelic series)"
same,binding signal,NKX2-4 [4],"12.4 upbm affinity estimate (log intensity, higher = more binding, comparable within an allelic series)"
same,binding signal,NKX2-6 [5],"11.9 upbm affinity estimate (log intensity, higher = more binding, comparable within an allelic series)"
same,binding signal,NKX2-6 [6],"13.6 upbm affinity estimate (log intensity, higher = more binding, comparable within an allelic series)"
same,binding signal,NKX2-4 [7],"13.1 upbm affinity estimate (log intensity, higher = more binding, comparable within an allelic series)"
same,binding signal,NKX2-6 [8],"11.1 upbm affinity estimate (log intensity, higher = more binding, comparable within an allelic series)"
same,binding signal,NKX3-2 [9],"12.5 upbm affinity estimate (log intensity, higher = more binding, comparable within an allelic series)"
same,binding signal,NKX2-5 [10],"12.6 upbm affinity estimate (log intensity, higher = more binding, comparable within an allelic series)"
CCGCGTCG,binding signal,NKX2-5 [1],"9.03 upbm affinity estimate (log intensity, higher = more binding, comparable within an allelic series)"
same,binding signal,HOXB4 [11],"7.75 upbm affinity estimate (log intensity, higher = more binding, comparable within an allelic series)"
same,binding signal,HOXB4 [12],"7.36 upbm affinity estimate (log intensity, higher = more binding, comparable within an allelic series)"
same,binding signal,NKX2-5 [10],"8.95 upbm affinity estimate (log intensity, higher = more binding, comparable within an allelic series)"
ACCAGCTG,binding signal,NKX2-5 [1],"8.74 upbm affinity estimate (log intensity, higher = more binding, comparable within an allelic series)"
same,binding signal,SHOX,"7.08 upbm affinity estimate (log intensity, higher = more binding, comparable within an allelic series)"
same,binding signal,VENTX [13],"7.92 upbm affinity estimate (log intensity, higher = more binding, comparable within an allelic series)"
same,binding signal,VENTX [14],"8.2 upbm affinity estimate (log intensity, higher = more binding, comparable within an allelic series)"
same,binding signal,VENTX [15],"8.14 upbm affinity estimate (log intensity, higher = more binding, comparable within an allelic series)"
same,binding signal,NKX2-5 [10],"9.02 upbm affinity estimate (log intensity, higher = more binding, comparable within an allelic series)"
ATAAGTAC,binding signal,NKX2-5 [1],"12.9 upbm affinity estimate (log intensity, higher = more binding, comparable within an allelic series)"
same,binding signal,NKX2-4 [2],"12.6 upbm affinity estimate (log intensity, higher = more binding, comparable within an allelic series)"
same,binding signal,NKX2-4 [3],"13 upbm affinity estimate (log intensity, higher = more binding, comparable within an allelic series)"
same,binding signal,NKX2-4 [4],"12.5 upbm affinity estimate (log intensity, higher = more binding, comparable within an allelic series)"
same,binding signal,NKX2-6 [5],"12 upbm affinity estimate (log intensity, higher = more binding, comparable within an allelic series)"
same,binding signal,NKX2-6 [6],"13.6 upbm affinity estimate (log intensity, higher = more binding, comparable within an allelic series)"
same,binding signal,NKX2-4 [7],"13.1 upbm affinity estimate (log intensity, higher = more binding, comparable within an allelic series)"
same,binding signal,NKX2-6 [8],"10.9 upbm affinity estimate (log intensity, higher = more binding, comparable within an allelic series)"
same,binding signal,NKX3-2 [9],"12.5 upbm affinity estimate (log intensity, higher = more binding, comparable within an allelic series)"
same,binding signal,NKX2-5 [10],"12.7 upbm affinity estimate (log intensity, higher = more binding, comparable within an allelic series)"
CACTTATA,binding signal,NKX2-5 [1],"13.1 upbm affinity estimate (log intensity, higher = more binding, comparable within an allelic series)"
same,binding signal,NKX2-4 [2],"12.6 upbm affinity estimate (log intensity, higher = more binding, comparable within an allelic series)"
same,binding signal,NKX2-4 [3],"13 upbm affinity estimate (log intensity, higher = more binding, comparable within an allelic series)"
same,binding signal,NKX2-4 [4],"12.5 upbm affinity estimate (log intensity, higher = more binding, comparable within an allelic series)"
same,binding signal,NKX2-6 [5],"12.1 upbm affinity estimate (log intensity, higher = more binding, comparable within an allelic series)"
same,binding signal,NKX2-6 [6],"13.8 upbm affinity estimate (log intensity, higher = more binding, comparable within an allelic series)"
same,binding signal,NKX2-4 [7],"13.2 upbm affinity estimate (log intensity, higher = more binding, comparable within an allelic series)"
same,binding signal,NKX2-6 [8],"11.2 upbm affinity estimate (log intensity, higher = more binding, comparable within an allelic series)"
same,binding signal,NKX3-2 [9],"12.7 upbm affinity estimate (log intensity, higher = more binding, comparable within an allelic series)"
same,binding signal,NKX2-5 [10],"12.8 upbm affinity estimate (log intensity, higher = more binding, comparable within an allelic series)"
same,binding signal,NKX3-2 [16],"12.8 upbm affinity estimate (log intensity, higher = more binding, comparable within an allelic series)"
CACTTAGA,binding signal,NKX2-5 [1],"12.6 upbm affinity estimate (log intensity, higher = more binding, comparable within an allelic series)"
same,binding signal,NKX2-6 [5],"11.7 upbm affinity estimate (log intensity, higher = more binding, comparable within an allelic series)"
same,binding signal,NKX2-6 [6],"13.6 upbm affinity estimate (log intensity, higher = more binding, comparable within an allelic series)"
same,binding signal,NKX2-6 [8],"10.8 upbm affinity estimate (log intensity, higher = more binding, comparable within an allelic series)"
same,binding signal,NKX3-2 [9],"12.6 upbm affinity estimate (log intensity, higher = more binding, comparable within an allelic series)"
same,binding signal,NKX2-5 [10],"12.4 upbm affinity estimate (log intensity, higher = more binding, comparable within an allelic series)"
same,binding signal,NKX3-2 [16],"12.8 upbm affinity estimate (log intensity, higher = more binding, comparable within an allelic series)"
CTACTTAA,binding signal,NKX2-5 [1],"12.4 upbm affinity estimate (log intensity, higher = more binding, comparable within an allelic series)"
same,binding signal,NKX2-4 [2],"12.5 upbm affinity estimate (log intensity, higher = more binding, comparable within an allelic series)"
same,binding signal,NKX2-4 [3],"12.9 upbm affinity estimate (log intensity, higher = more binding, comparable within an allelic series)"
same,binding signal,NKX2-4 [4],"12.4 upbm affinity estimate (log intensity, higher = more binding, comparable within an allelic series)"
same,binding signal,NKX2-6 [5],"11.5 upbm affinity estimate (log intensity, higher = more binding, comparable within an allelic series)"
same,binding signal,NKX2-6 [6],"13.6 upbm affinity estimate (log intensity, higher = more binding, comparable within an allelic series)"
same,binding signal,NKX2-4 [7],"13 upbm affinity estimate (log intensity, higher = more binding, comparable within an allelic series)"
same,binding signal,NKX2-6 [8],"10.6 upbm affinity estimate (log intensity, higher = more binding, comparable within an allelic series)"
same,binding signal,NKX2-5 [10],"12.3 upbm affinity estimate (log intensity, higher = more binding, comparable within an allelic series)"
CCGGCGCG,binding signal,NKX2-5 [1],"8.28 upbm affinity estimate (log intensity, higher = more binding, comparable within an allelic series)"
same,binding signal,ALX1 [17],"6.28 upbm affinity estimate (log intensity, higher = more binding, comparable within an allelic series)"
same,binding signal,ALX1 [18],"6.34 upbm affinity estimate (log intensity, higher = more binding, comparable within an allelic series)"
same,binding signal,ALX1 [19],"6.04 upbm affinity estimate (log intensity, higher = more binding, comparable within an allelic series)"
same,binding signal,NKX2-5 [10],"8.51 upbm affinity estimate (log intensity, higher = more binding, comparable within an allelic series)"
